NS1 function inh = inhibitors of influenza NS1 protein function; Potency, µM (series often up to 46.1 µM), inactives show top-dose activity, positive = more growth; AID 2326; 270,000 compounds, 0.4% hits; calls by dose curve; further: potency means the concentration at half of the fitted maximal effect; actives are rising curves; nearly all actives have a fitted effect of over 50% in size
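Read-out: OD600 growth recovery of NS1-expressing budding yeast. Cells grown overnight at 30C in -URA glucose medium, washed, resuspended and diluted 1:100 in 2% galactose assay medium, pH 6.0. Same strain lacking NS1 served as positive control.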
Cruzain inh Det = blocks cruzain activity in presence of Triton detergent; AID 1478; purified cruzain, Z-FR-AMC fluorescence, 0.01% Triton; Potency, µM, inactives show max response, negative = inhibition, hits mostly inhibitors; P25779; 200,000 compounds, 0.43% hits;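 further: potency means the concentration at half of the fitted maximal effect; plate controls were neutral wells for no effect and buffer without enzyme for full effect; nearly all actives have a fitted effect of over 40% in size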
Target sequence (P25779 123-467 limits assumed): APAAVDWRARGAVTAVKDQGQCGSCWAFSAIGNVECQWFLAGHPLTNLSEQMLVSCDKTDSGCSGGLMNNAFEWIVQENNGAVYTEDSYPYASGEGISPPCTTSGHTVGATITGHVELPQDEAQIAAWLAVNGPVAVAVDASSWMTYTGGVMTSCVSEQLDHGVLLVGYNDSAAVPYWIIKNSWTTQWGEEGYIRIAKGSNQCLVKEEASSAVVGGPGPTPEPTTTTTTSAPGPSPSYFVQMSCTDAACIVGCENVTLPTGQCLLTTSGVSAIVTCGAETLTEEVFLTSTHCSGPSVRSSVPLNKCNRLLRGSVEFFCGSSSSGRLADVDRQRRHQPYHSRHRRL
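Compounds were screened in titration against cruzain (1.5 nM) with 0.01% Triton X-100 to counter colloidal aggregation. Activity was the AMC fluorescence increase over 60 s after adding 2 uM Z-FR-AMC at pH 5.5.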
Cruzain noTriton = inhibitors of Trypanosoma cruzi cruzain without detergent; Potency, µM, without a hit: max response, negative = inhibition, hits mostly inhibitors; purified cruzain, Z-FR-AMC fluorescence, no detergent; 200,000 compounds, 2.3% hits;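 further: potency means the concentration at half of the fitted maximal effect; plate controls were enzyme without inhibitor for no effect and buffer without enzyme for full effect; nearly all actives have a fitted effect of over 40% in size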
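Purified cruzain at 1.5 nM, pre-incubated 15 min with compound at room temperature in 100 mM sodium acetate pH 5.5, 5 mM DTT, 0.00005% Triton X-100. Reaction started with 2 uM Z-FR-AMC; AMC fluorescence increase over 60 s gives rate.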
NS1 inh valid = validation of influenza NS1 protein function inhibitors | AID 492980 | activity change, negative = inhibition, % at 32.9 µM | 1,400 tested, under 10 active | influenza NS1 function cell assay, 15-point titration | shares compounds with NS1 function inh; calls by dose curve; further: 0% is about no effect
* = called active by the depositor. The sample as a whole holds a higher share of hits than the screen did. Unless noted, the call rests on the fitted dose curve; in most records, active means well fitted curve in the direction sought with a large enough effect; inconclusive means small, poorly fitted or top-dose-only effect, or another doubt; inactive means no such curve, though single readings can be large; an effect the other way counts as inactive or inconclusive.

`C[C@@H]1CC[C@]2(C(=O)O)CC[C@]3(C)C(=CCC4[C@@]5(C)C[C@@H](O)[C@H](O)[C@@](C)(CO)C5[C@H](O)C[C@]43C)C2[C@H]1C` (stereo not given in full) gave Cruzain inh Det 0% and Cruzain noTriton inconclusive.
For CC(C)N1CCC(=NNC(=O)c2ccccc2[N+](=O)[O-])CC1 the results were NS1 function inh -4%, Cruzain inh Det 0% and Cruzain noTriton 5%.
O=S(=O)(Nc1nccs1)c1ccc([As](=O)(O)O)cc1 was read as NS1 function inh 0%, Cruzain inh Det 0% and Cruzain noTriton 6%.
Screening Cc1cc2c(cc1Cl)C(c1ccc3c(c1)OCO3)CC(=O)O2 (stereo not given) returned Cruzain inh Det 0% and Cruzain noTriton -1%.
`NCCSS(=O)(=O)CCN` gave NS1 function inh 3%, Cruzain inh Det 3% and Cruzain noTriton 4%.
Screening CN(C)S(=O)(=O)c1cccc(C(=O)OCC(=O)c2ccc3c(c2)NC(=O)CO3)c1 returned NS1 function inh inconclusive, Cruzain inh Det 5%, Cruzain noTriton 6% and NS1 inh valid -10.
CSc1ccc(CCNC(=O)c2csc3c2CCCCC3)cc1 was read as Cruzain inh Det -3% and Cruzain noTriton inconclusive.
Cc1cc(C)n2nc(SCC(=O)Nc3c(C)n(C)n(-c4ccccc4)c3=O)nc2n1 was read as NS1 function inh 5µM*, Cruzain inh Det 2%, Cruzain noTriton -3% and NS1 inh valid 8.
`COc1ccc(OC)c(S(=O)(=O)N(C)CC(=O)Nc2ccccc2OC)c1` gave NS1 function inh -4%, Cruzain inh Det 0% and Cruzain noTriton -1%.
Screening CCOc1ccc(N2C(=O)/C(=C\c3ccccc3OC)S(=O)(=O)C2c2cccc([N+](=O)[O-])c2)cc1 (stereo not given) returned NS1 function inh 11µM*, Cruzain inh Det -2%, Cruzain noTriton -6% and NS1 inh valid -34.
`O=C(c1cccc(F)c1)N1CCC[C@@]2(CCN(Cc3nccs3)C2)C1` gave Cruzain inh Det 5% and Cruzain noTriton -1%.
For O=C(/C(=N/N=C/c1ccc(O)c(O)c1O)c1ccccc1)c1ccccc1 the results were NS1 function inh 3.2µM*, Cruzain inh Det -12%, Cruzain noTriton -15% and NS1 inh valid inconclusive.
For COc1cccc(C2C(C(=O)Nc3ccccc3OC)=C(C)Nc3nc4ccccc4n32)c1 (stereo not given) the results were Cruzain inh Det -8% and Cruzain noTriton 0%.
`CCCCc1cc(=O)oc2cc(C)c3c(C)coc3c12` gave Cruzain inh Det -7% and Cruzain noTriton -4%.
Screening CC12CC[C@@](C(=O)O)(C(=O)C1=O)C2(C)C returned Cruzain inh Det 7% and Cruzain noTriton -3%.
`COc1ccc(-c2cc(C(=O)NCc3ccc(F)cc3)c3c(-c4ccc(F)cc4)[nH]nc3n2)cc1OC` gave Cruzain inh Det 0% and Cruzain noTriton inconclusive.
`COc1ccc(NS(=O)(=O)c2cc([N+](=O)[O-])ccc2N/N=C\c2c(C)[nH]c3ccccc23)cc1` gave NS1 function inh 7%, Cruzain inh Det 2% and Cruzain noTriton inconclusive.
CCc1cccc(C)c1NC(=O)Cn1ccn(Cc2ccc(Cl)cc2)c(=O)c1=O was read as Cruzain inh Det 0% and Cruzain noTriton 7%.
CC1=C(O)C(=O)[C@H]2O[C@@H]2C1=O was read as Cruzain inh Det -8% and Cruzain noTriton -5%.
For Cc1cc(NC(=O)CSc2nc3cc4c(cc3c(=O)n2CCc2ccccc2)OCO4)no1 the results were NS1 function inh 13µM*, Cruzain inh Det 2%, Cruzain noTriton inconclusive and NS1 inh valid 0.
`O=C(NN=C1CCCCCC1)c1cn(-c2ccccc2)nc1-c1ccccc1` gave NS1 function inh 14µM*, Cruzain inh Det -6%, Cruzain noTriton -13% and NS1 inh valid 32.
For C[C@]12Cc3cn4c(nc3C=C1CCC1C2CC[C@@]2(C)[C@H]1CC[C@@]2(O)C#N)nc1ccccc14 (stereo not given in full) the results were NS1 function inh 40µM*, Cruzain inh Det 4%, Cruzain noTriton -9% and NS1 inh valid inconclusive.
CCNc1ncc2nc(-c3ccc(Cl)cc3)c(=O)n(-c3ccc(OC)cc3)c2n1 was read as Cruzain inh Det -4% and Cruzain noTriton -8%.
For Cc1ccc(NC(=O)C(Cc2c[nH]c3ccccc23)NC(=O)OCC(C)C)cc1 (stereo not given) the results were Cruzain inh Det -11% and Cruzain noTriton -5%.
CCCCC1=CC2=C(OC(C)=O)C(=O)C(C)(OC(=O)C3CCCC3)C(=O)C2=CO1 (stereo not given) was read as Cruzain inh Det 4% and Cruzain noTriton -2%.
`COc1ccc(C2=C(Nc3ccc(Br)c(C)c3)c3ccccc3C2=O)cc1` gave Cruzain inh Det -5% and Cruzain noTriton -29%.
`O=C(Nc1cccc(-c2nc3ccccc3[nH]2)c1)c1ccco1` gave NS1 function inh -110%, Cruzain inh Det -7% and Cruzain noTriton -10%.
For COc1ccccc1NC(=O)C1=C(C)Nc2nc(-c3ccc(N(C)C)cc3)nn2C1c1ccncc1 (stereo not given) the results were NS1 function inh -2%, Cruzain inh Det -6% and Cruzain noTriton inconclusive.
Screening COc1ccc(C2CC(=O)C=C(NNS(=O)(=O)c3ccc(C)cc3)C2)cc1 (stereo not given) returned NS1 function inh 4µM*, Cruzain inh Det 9%, Cruzain noTriton inconclusive and NS1 inh valid 15.
Screening COc1ccc(/C=C\C(=O)NCc2ccc3[nH]c(C)cc3c2)cc1OC returned NS1 function inh inconclusive, Cruzain inh Det -5% and Cruzain noTriton 10%.
For Cc1ccc(S(=O)(=O)c2cn(CC(=O)Nc3ccc4c(c3)OCO4)c3ccc(C)cc3c2=O)cc1 the results were Cruzain inh Det -6% and Cruzain noTriton inconclusive.
For COCCn1c(C)cc(O)c(C(c2ccccc2)N2CCC(C)CC2)c1=O (stereo not given) the results were Cruzain inh Det -1% and Cruzain noTriton 16%.
Screening CCC(C)C(NC(=O)OC(C)(C)C)C(=O)NC(Cc1ccccc1)C(=O)OC (stereo not given) returned NS1 function inh -7%, Cruzain inh Det -3% and Cruzain noTriton -10%.
Cc1sc2nc(CN(Cc3cccs3)C(=O)NC3CCCCC3)[nH]c(=O)c2c1C was read as NS1 function inh 0.45µM*, Cruzain inh Det 1%, Cruzain noTriton 11% and NS1 inh valid inconclusive.
Screening COC(=O)N1[C@H]2CC[C@@]3(C)CC(=O)C[C@]1(C)C3c1ccccc12 returned Cruzain inh Det 3% and Cruzain noTriton -5%.
Screening Cc1ccc2c(c1)C(c1ccc([N+](=O)[O-])cc1)=NNC(c1ccc(Br)cc1)=N2 returned NS1 function inh 13%, Cruzain inh Det 0% and Cruzain noTriton inconclusive.
`CCNc1ncc2nc(-c3cc(F)cc(F)c3)c(=O)n(C)c2n1` gave Cruzain inh Det 0% and Cruzain noTriton inconclusive.
Cc1cc(C)c(NC(=O)Cn2c(=O)n(Cc3ccc(C(=O)NCc4ccc5c(c4)OCO5)cc3)c(=O)c3ccccc32)c(C)c1 was read as Cruzain inh Det -2% and Cruzain noTriton 4%.
`N#Cc1cccc(-c2nc(NCc3cccnc3)c3ccccc3n2)c1` gave Cruzain inh Det 2% and Cruzain noTriton 2%.
`O=C(Nc1nc(-c2ccccc2)cs1)C1CCCN(S(=O)(=O)c2ccccc2)C1` (stereo not given) gave NS1 function inh 11µM*, Cruzain inh Det 5%, Cruzain noTriton 20µM* and NS1 inh valid 8.
Screening O=C(Cn1c(=O)oc2cc(S(=O)(=O)N3CCCCCC3)ccc21)Nc1ccc(F)cc1F returned Cruzain inh Det -6% and Cruzain noTriton inconclusive.
For CC(C)(C)NC(=O)c1nc2ccccc2s1 the results were NS1 function inh -7%, Cruzain inh Det 3% and Cruzain noTriton 2%.

Compound activity: PubChem BioAssay, National Center for Advancing Translational Sciences (NCATS)
